system: MILI (PIWIL2) piRISC loaded with L1MC piRNA (26 nt); experiment: pre-steady-state target cleavage rate (min^-1); guide: L1MC piRNA 5'p-UAACUAAAUACUAUGCAAGCUGUAGG; MIWI and MILI are mouse PIWI proteins and EfPiwi is from a freshwater sponge; tags in brackets are library labels; higher = faster piRNA-guided slicing of the target; conditions: auxiliary factor: none (no GTSF1)
Procedure, shortened: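 For Cleave-'n-Seq, a transcribed, DNA-blocked target RNA library […] met 1 nM active affinity-purified piRISC with one synthetic guide at 33 °C for 0–8 or 0–960 min in HEPES–potassium acetate buffer, with or without 500 nM GTSF1 partner protein. Uncleaved targets were sequenced and normalised to depth and weakly complementary targets, with three trials pooled and k3 capped at 0.0001 min^-1. A burst-and-steady-state fit supplied the pre-steady-state cleavage rate.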
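Note: 1 nM active piRISC with 0.1 nM target library at 33 °C single turnover.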

pre-steady-state target cleavage rate, < 0.0001:
UCCUGGAUGUCGAACGUAUCUAUUCUAGUUA
UCCUGGAUGUCGAUGCAUACUAUUUUGUUA
UCCUGGAUGUCGAACGUUAGUAAUUAGUUA
UCCUGGAUGUCGUACGAUAGUAUUUAGUUA
UCCUGGAUGUCGAUGGAUUGUAUUUAGUUA

From the supplement of paper PMC10338343
